In PubChem BioAssay:
Activity calls are given as the source filed them.

Experiments:
[1] = anti-His antibody binders, primary screen, artefact control for SMM control protein annotation, biochemical, small-molecule microarray, 635 nm fluorescence (AID 1128); details: anti-His Alexa647 antibody binding, higher = more signal;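 also: score merges feature fluorescence with signal-to-noise for each printed compound spot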
[2] = tested on: Human papillomavirus type 1a E7 protein (residues 1-88); experiment: HPV1a E7 small-molecule binders, primary screen, biochemical, small-molecule microarray, residues 1-88, 635 nm (AID 1129); details: small-molecule microarray binding, fluorescence 635 nm; higher = more signal
[3] = target: Focal adhesion kinase 1 (Homo sapiens) (UniProt Q05397); experiment: small-molecule microarray binders of FAK, primary screen, biochemical, 635/667 nm fluorescence, BSA, DTT (AID 1130); details: PTK2 binding, 635 nm fluorescence, higher = more signal;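 also: composite of spot emission at 667 nm and signal to noise over triplicate slides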
Sequence of Focal adhesion kinase 1 (Homo sapiens) (Q05397 whole entry, looked up): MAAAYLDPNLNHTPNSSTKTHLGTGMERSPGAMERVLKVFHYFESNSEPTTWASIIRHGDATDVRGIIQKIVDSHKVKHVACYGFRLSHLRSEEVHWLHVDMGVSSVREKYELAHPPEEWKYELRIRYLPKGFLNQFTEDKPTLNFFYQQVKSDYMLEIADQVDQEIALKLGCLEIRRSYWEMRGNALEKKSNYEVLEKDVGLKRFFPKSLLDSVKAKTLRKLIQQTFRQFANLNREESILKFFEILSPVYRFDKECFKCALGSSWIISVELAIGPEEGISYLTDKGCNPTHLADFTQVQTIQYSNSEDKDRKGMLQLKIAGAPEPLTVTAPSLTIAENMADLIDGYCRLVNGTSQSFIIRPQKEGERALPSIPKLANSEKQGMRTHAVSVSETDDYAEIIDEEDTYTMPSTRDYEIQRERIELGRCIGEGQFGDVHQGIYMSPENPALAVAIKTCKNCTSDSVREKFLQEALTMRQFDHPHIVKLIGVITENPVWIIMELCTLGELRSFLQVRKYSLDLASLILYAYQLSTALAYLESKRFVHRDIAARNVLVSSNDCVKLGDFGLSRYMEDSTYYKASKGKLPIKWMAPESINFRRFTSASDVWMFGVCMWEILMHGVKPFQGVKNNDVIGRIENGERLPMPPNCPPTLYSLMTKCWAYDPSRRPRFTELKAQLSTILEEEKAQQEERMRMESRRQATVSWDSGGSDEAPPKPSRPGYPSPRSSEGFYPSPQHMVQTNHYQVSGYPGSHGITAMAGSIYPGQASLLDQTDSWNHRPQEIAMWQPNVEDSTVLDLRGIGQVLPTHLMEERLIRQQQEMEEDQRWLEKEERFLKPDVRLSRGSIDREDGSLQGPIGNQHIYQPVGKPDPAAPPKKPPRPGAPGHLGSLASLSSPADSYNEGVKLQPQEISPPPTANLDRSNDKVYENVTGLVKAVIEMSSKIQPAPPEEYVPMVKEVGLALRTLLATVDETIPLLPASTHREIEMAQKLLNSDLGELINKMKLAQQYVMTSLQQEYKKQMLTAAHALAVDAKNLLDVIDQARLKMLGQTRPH

[4] = tested on: Fibrinogen (Alexa647-labelled); experiment: fibrinogen binders on compound microarrays, profiling panel, artefact control for SMM control-protein annotation, biochemical, small-molecule microarray, 635/667 nm fluorescence (AID 1131); details: fibrinogen-A647 binding fluorescence, higher = more signal;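 also: z-score merges 667 nm fluorescence with per-spot signal-to-noise over triplicate slides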
[5] = target: Follistatin (Homo sapiens) (UniProt P19883); experiment: follistatin binders on small-molecule microarrays, primary screen, biochemical, small-molecule microarray, 635/667 nm fluorescence (AID 1132); details: FST binding, 635 nm fluorescence, higher = more signal
Sequence of Follistatin (Homo sapiens) (P19883 whole entry, looked up): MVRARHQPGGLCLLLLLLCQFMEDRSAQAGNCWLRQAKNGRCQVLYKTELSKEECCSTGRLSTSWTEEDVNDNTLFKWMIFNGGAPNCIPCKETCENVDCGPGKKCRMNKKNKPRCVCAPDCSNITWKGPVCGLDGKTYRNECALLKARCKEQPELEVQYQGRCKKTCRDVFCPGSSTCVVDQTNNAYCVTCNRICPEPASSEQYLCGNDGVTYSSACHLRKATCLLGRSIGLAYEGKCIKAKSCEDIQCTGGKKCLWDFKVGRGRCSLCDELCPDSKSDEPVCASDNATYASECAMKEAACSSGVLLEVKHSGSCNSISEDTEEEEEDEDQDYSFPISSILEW

[6] = target: Fibroblast growth factor 2 (Homo sapiens) (UniProt P09038); experiment: FGF2 binders on small-molecule microarrays, primary screen, biochemical, small-molecule microarray, 635/667 nm fluorescence (AID 1133); details: small-molecule microarray binding, FGF2, fluorescence 635/667; higher = more signal
Sequence of Fibroblast growth factor 2 (Homo sapiens) (P09038 whole entry, looked up): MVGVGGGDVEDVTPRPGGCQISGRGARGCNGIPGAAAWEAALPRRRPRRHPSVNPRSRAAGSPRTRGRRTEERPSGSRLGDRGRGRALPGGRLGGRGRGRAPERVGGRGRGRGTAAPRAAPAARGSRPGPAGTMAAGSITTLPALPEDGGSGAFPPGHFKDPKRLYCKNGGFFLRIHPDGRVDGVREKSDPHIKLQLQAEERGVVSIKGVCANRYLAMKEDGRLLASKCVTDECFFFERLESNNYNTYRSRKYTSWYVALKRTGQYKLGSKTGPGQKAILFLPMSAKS

[7] = mitochondrial membrane potential change in A549 cells, profiling panel, cell-based, JC-1 fluorescence, basal, 24 h, 100 nL (AID 1138); details: higher = more signal;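 also: A549 lung adenocarcinoma cells under basal conditions with no added stimulus; test concentration not given here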
Lefty1 = Lefty1 binders on small-molecule microarrays, primary screen, biochemical, small-molecule microarray, 635/667 nm fluorescence (AID 1139); details: small-molecule microarray binding, fluorescence 635/667; higher = more signal
[8] = tested on: wheat germ agglutinin (Triticum aestivum), Alexa647-labelled; experiment: wheat germ agglutinin binders on compound microarrays, profiling panel, artefact control for SMM control-protein annotation, biochemical, small-molecule microarray, 635/667 nm fluorescence (AID 1140); details: WGA-A647 binding, 635 nm fluorescence, higher = more signal;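 also: score merges 667 nm feature emission with signal to noise over triplicate slides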
[9] = target: Luciferin 4-monooxygenase (Photinus pyralis) (UniProt P08659); experiment: firefly luciferase enzyme inhibitors, primary screen, biochemical, luminescence, purified enzyme, 2006 set (AID 1141); details: SteadyGlo luminescence, 30 min, higher = more signal, called active from +8 up or from −8 down;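 also: cell-free assay with purified firefly luciferase at 100 ng per well in PBS; test concentration not given here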
Sequence of Luciferin 4-monooxygenase (Photinus pyralis) (P08659 whole entry, looked up): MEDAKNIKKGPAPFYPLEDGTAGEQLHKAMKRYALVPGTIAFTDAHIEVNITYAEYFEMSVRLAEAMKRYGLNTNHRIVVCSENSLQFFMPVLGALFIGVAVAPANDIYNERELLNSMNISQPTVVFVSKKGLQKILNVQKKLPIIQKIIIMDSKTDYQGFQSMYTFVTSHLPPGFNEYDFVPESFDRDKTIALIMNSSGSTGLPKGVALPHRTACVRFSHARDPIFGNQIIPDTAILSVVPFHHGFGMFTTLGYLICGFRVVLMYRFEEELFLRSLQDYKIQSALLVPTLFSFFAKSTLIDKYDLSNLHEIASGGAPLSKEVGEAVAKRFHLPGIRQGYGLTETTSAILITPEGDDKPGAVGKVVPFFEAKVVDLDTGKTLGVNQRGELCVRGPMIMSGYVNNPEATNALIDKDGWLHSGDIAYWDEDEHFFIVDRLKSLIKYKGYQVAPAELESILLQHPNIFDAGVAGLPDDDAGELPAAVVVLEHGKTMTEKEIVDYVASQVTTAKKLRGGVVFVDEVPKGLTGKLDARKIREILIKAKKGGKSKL

SMILES	composite z-score [1]	composite z-score [2]	composite z-score [3]	composite z-score [4]	composite z-score [5]	composite z-score [6]	z-score [7]	composite z-score (Lefty1)	composite z-score [8]	z-score [9]
Cc1ccc(S[C@]2(C(=O)O)CC(=O)N(C3CCCCC3)[C@@H]2c2ccc(CO)cc2I)cc1	0.96	1.22	-0.155	0.745	1.19	0.101	-0.996	-0.163	0.89	0.453 (inactive)
COCCCNC(=O)[C@@]1(CCC(=O)OC(C)(C)C)N=C(c2ccc(OCCCO)cc2)O[C@H]1c1ccccc1N=[N+]=[N-]	3.41	1.26	1.04	1.05	1.1	1.15	2.07	-0.167	0.548	-7.45 (inactive)
CC(C)[Si]1(C(C)C)OCc2cc(-c3ccc(-c4ccc(Cl)c(Cl)c4)o3)nc(-c3ccccc3)c21	-0.534	-1.65	-0.838	-1.32	-0.751	-0.94	-0.447	-0.21	-0.0496	-1.07 (inactive)
CCOC(=O)C[C@H]1[C@H](OC(=O)c2ccccc2-c2ccccc2)[C@@H](NC(=O)c2ccc3ccccc3c2)c2cc(OCCCO)ccc2N1C(=O)c1ccccc1	1.49	0.844	0.288	0.609	0.91	1.08	1.04	0.868	-0.0223	-0.124 (inactive)
C=C(COC)/C(=C/C[C@H](OC(=O)c1ccncc1)c1ccccc1OCCO)c1cc(C(=O)OC)ccc1OC	0.717	1.06	0.319	0.148	1.17	0.66	0.416	1.32	0.925	-0.756 (inactive)
COC(=O)C1=CC(CCCO)=CC(c2ccc(CN3CCCC3)cc2)N(Cc2cccc(OC(F)(F)F)c2)C=C1C(=O)OC (stereo not given)	1.6	1.11	0.875	1	0.325	-0.292	2.87	0.279	1.11	-3.06 (inactive)
C=C[C@H](C)[C@H](OC(=O)Nc1ccc(SC)cc1)c1ccc(OCCO)cc1	0.677	1.05	0.0085	0.519	0.376	1.2	-1.38	0.427	1.07	-7.94 (inactive)
O=C(NCCN1CCOCC1)[C@@H]1c2ccccc2C(=O)N(C2Cc3ccccc3C2)[C@H]1c1ccc(CO)cc1	3.03	1.08	0.306	0.739	-0.506	0.082	2.55	-0.724	-0.0583	-1.16 (inactive)
CC(C)N1CC=CC23O[C@@H]4C=CCCOC(=O)C4[C@H]2C(=O)N(CCCO)[C@@H]3C1=O (stereo not given in full)	0.939	-0.0707	0.248	-1.09	-0.0801	-0.565	-1.31	-0.0004	-0.467	0.0763 (inactive)
CCCN1C(=O)[C@]2(Cc3ccccc31)N=C(c1ccc(OCCCO)cc1)O[C@@H]2c1ccccc1	1.18	1.22	0.867	0.971	1.3	0.716	-0.23	0.56	1.11	-0.133 (inactive)
COc1ccc([Si](C)(C)[C@H]2[C@H](CC(=O)N(CCO)Cc3ccccc3)O[C@@]3(C(=O)N(C)c4c(Br)cc(C)cc43)[C@@H]2C)cc1	1.19	1.03	-0.0842	-0.009	1.51	1.84	-0.774	1.57	0.61	-0.342 (inactive)
COCCOC(=O)N1C(=O)[C@@]2(c3cc(C#CC4=CCCCC4)ccc31)[C@H](c1ccccc1OCCO)N1[C@H](c3ccccc3)[C@H](c3ccccc3)OC(=O)[C@H]1[C@@H]2C(=O)N1CCN(c2ncccn2)CC1	0.624	1.15	0.732	0.635	0.76	0.779	-1.05	0.772	0.343	-1.47 (inactive)
CC[C@@H]1O[Si](C(C)C)(C(C)C)c2c1cc(-c1cc(C)c(OC)c(C)c1)nc2-c1ccc(Oc2ccccc2)cc1	-0.23	-0.772	-0.29	-1.22	-0.261	-0.315	-0.413	0.287	0.1	1.09 (inactive)
O=C1O[C@@H](c2ccccc2)[C@@H](c2ccccc2)N2[C@@H](c3ccc(O)cc3)[C@]3(C(=O)Nc4ccc(C#CCCO)cc43)[C@@H](C(=O)N3CCN(c4ncccn4)CC3)[C@H]12	1.56	1.14	0.165	0.512	1.37	1.68	-1.25	0.952	0.0869	0.764 (inactive)
C=CCNC(=O)[C@@H]1[C@H]2C(=O)O[C@H](c3ccccc3)[C@H](c3ccccc3)N2[C@H](c2ccccc2OCCO)[C@@]12C(=O)Nc1ccc(C#CCC(C(=O)OC)C(=O)OC)cc12	1.03	1.2	0.978	0.0251	0.67	0.335	-1.44	-0.0767	0.551	-0.238 (inactive)
CN(C)C(=O)[C@]1(CCC(=O)OC(C)(C)C)N=C(c2ccc(OCCCO)cc2)O[C@@H]1c1ccccc1CN=[N+]=[N-]	1.31	1.21	0.706	0.961	1.25	-0.0399	1.03	0.0183	1.42	-0.703 (inactive)
CC1CC/C=C\[C@H]2OC34C=CCN(c5ccc(Cl)cc5)C(=O)[C@H]3N(C(C)CO)C(=O)[C@]4(C)C2C(=O)O1 (stereo not given in full)	-0.984	-1.5	-0.177	-0.173	-0.954	-1.06	0.798	-0.847	0.429	-1.14 (inactive)
